Among all 3,400 compounds or so, about 120 (3.5%) were called active. Only a sample is shown. Potency and affinity values are given separately. Unmarked numbers belong to inactive results. The rule behind the calls is not given here.
experiment: HepG2 cell cytotoxicity, dose response, cytotoxicity control, ATP luminescence, cherry-pick, activator set 2 (AID 1053143); settings: HepG2 viability, CellTiter-Glo ATP luminescence, 72 h; series mostly up to 26 µM; activity change, negative = cytotoxicity: at the top concentration

SMILES	activity change, negative = cytotoxicity
Oc1ccc(-c2csc(Nc3ccc4c(c3)OCO4)n2)c(O)c1	-4.71%
Oc1ccc(-c2csc(Nc3ncccn3)n2)c(O)c1	0.686%
O=C(/C=C\Nc1ccc2c(c1)OCO2)c1ccc2c(c1)OCO2	-15.2%
Fc1ccccc1-c1nc(-c2ccccc2)no1	-10.7%
Fc1ccccc1-c1nc(-c2ccncc2)no1	-9.69%
S=C(c1ccc(-c2cccc(Cl)c2)o1)N1CCCCC1	-11.6%
COc1ccc(/C=C/C(=O)c2ccc[nH]2)cc1OC	-6.18%
Cc1ccc(Cc2c(-c3cccc(Cl)c3)nc3ccc(Br)cn23)cc1	2.45%
CC(=O)N1N=C(c2ccccc2)CC1c1cn(C)c2ccccc12 (centres undefined)	38.2%
COc1ccc(C2=NN(C(=O)c3ccccc3C(=O)O)C(c3ccccc3O)C2)cc1 (centres undefined)	3.34%
O=c1oc2ccccc2cc1-c1nnc(NCc2ccco2)s1	-16.9%
Cc1cc(OCc2cc(C(=O)N(C)C3CCOC3)no2)cc(C)c1Cl (centres undefined)	-9.61%
Nc1c(C(=O)Nc2ccc3c(c2)OCCO3)nnn1Cc1cccc(Cl)c1	-26.3%
C(/CCc1ccccc1)=N\Nc1nc2ccccc2[nH]1	0.412%
Cc1ccccc1-c1cc(-c2ccccc2O)n[nH]1	3.4% [at 12 µM]
Oc1ccc(Br)cc1-c1cc(-c2ccccc2F)[nH]n1	-27.4%
Oc1ccccc1-c1cc(-c2ccc(F)cc2)n[nH]1	-34.5%
O=[N+]([O-])c1ccc2nc(-c3ccccc3[N+](=O)[O-])[nH]c2c1	-5.65%
CC(C)(C)NC(=O)c1cccc(NC(=O)c2cccc(O)c2)c1	-6.98%
CCC(=O)Nc1cc(NC(=O)CSc2ncc(-c3ccc(F)cc3)n2Cc2ccco2)ccc1C	-14.2%
O=C(CSc1nncs1)NC(=O)Nc1ccc2c(c1)OCCO2	-4.21%
Cc1ccc(NC(=O)c2cc(-c3cccs3)on2)cc1C	12.4%
CC(C)NC(=O)c1cc(-c2cccs2)on1	-17.5%
CCOC(=O)c1ccc(NC(=O)C2CC3CCC2C3)cc1 (centres undefined)	-0.283%
CCOc1ccc(C(=O)NC2CCCCCCC2)cc1	-19.9% [at 12 µM]

SMILES	activity change, negative = cytotoxicity
CCOc1ccc(C(=O)Nc2ccc3[nH]ncc3c2)cc1	-17.4%
O=C(Nc1ccc2ccccc2n1)c1ccccc1Cl	-20.5%
Cn1c(CCNC(=O)c2ccco2)nc2cc(NC(=O)c3ccco3)ccc21	17%
CC(=O)Nc1nc2cc3c(cc2s1)OCCO3	4.89%
CN(C)S(=O)(=O)c1ccc2nc(NC(=O)c3cccnc3)sc2c1	-8.19%
CC(C)(C)C(=O)Nc1nc2cc3c(cc2s1)OCO3	-18.5%
O=C(Nc1nc2cc3c(cc2s1)OCO3)C1CCCCC1	39.8%
O=C(Nc1nc2ccc(F)cc2s1)c1cccs1	-9.76%
Cc1ccc(C(=O)Nc2nc3ccc(Cl)cc3s2)o1	-14.4%
O=C(Nc1nc2cc3c(cc2s1)OCCO3)C1CCCCC1	-13.1%
COc1ccc2nc(NC(=O)c3ccccc3O)sc2c1	-6.8%
Nc1[nH]n(-c2ccccc2)c(=O)c1N=Nc1ccccc1	-8.67%
CC(=O)Nc1cccc(-c2csc(Nc3ncccn3)n2)c1	4.47%
COc1ccc(N(C(=O)c2ccc(S(=O)(=O)N3CCCC3)cc2)C2C=CS(=O)(=O)C2)cc1 (centres undefined)	-4.95%
N/C(=N\OC(=O)c1ccc2c(c1)OCO2)c1ccncc1	-0.949%
N#Cc1cccc(NC(=O)COC(=O)Cn2nc(-c3ccccc3)oc2=O)c1	-7.49%
CC1CC(O)C(C)CN1 (centres undefined)	9.74%
O=C(NC1CCCCC1)c1ccc2ccccc2c1	-2.43%
CCc1ccccc1Nc1nc(N)nc(CSCC(=O)Nc2ccc(C)c(C)c2)n1	-11.2%
O=c1[nH]c(-c2ccccc2)nnc1-c1ccccc1	-10.4%
O=C(OCC(=O)c1ccc(Br)s1)c1ccc(O)cc1	-0.455%
c1cncc(CNc2cccc(-c3nc4ccccc4[nH]3)c2)c1	6.83% [at 12 µM]
O=C(Nc1ccc(-c2nc3ccccc3o2)cc1)c1cccnc1	10.4%
Cc1ccc(-c2cc3nc(NCCc4ccncc4)n(C)c(=O)c3s2)cc1	-1.72%
Cc1ccc(C(=O)Nc2ccc(N3CCCCC3)cc2)cc1	-5.53%

SMILES	activity change, negative = cytotoxicity
O=C(Cc1ccccc1)Nc1ccc(N2CCCCC2)cc1	-10%
COc1ccc(-c2cn3cccc(C)c3n2)cc1F	-15.3%
COc1ccc(C2=Nc3ccccc3N(C(=O)c3ccc4ncccc4c3)C2C(=O)NC(C)(C)C)cc1 (centres undefined)	-21.3%
CN(C)c1ccc(N=Nc2ccc(S(N)(=O)=O)cc2)cc1	-4.4%
CCNS(=O)(=O)c1ccc2nc(NC(=O)/C=C/c3cc(OC)c(OC)c(OC)c3)sc2c1	-1.13%
Cc1cccc(/C=C/c2ccccc2)n1	5.81%
COc1cc(/C=C/c2ccc3cccc(O)c3n2)cc(Cl)c1OC	-24.2%
Cc1ccc2nc(/C=C/c3cccc(F)c3)ccc2c1	-21.2%
Cc1cccc(NC(=O)Nc2ccc3c(c2)OCO3)n1	-21.1%
O=C(NC1CCCC1)c1noc2c1CCCCC2	5.25%
O=C(NC1CCCCCCC1)NC1CCCCC1	1.7%
O=C(Nn1c(SCc2cccc([N+](=O)[O-])c2)nc2ccccc2c1=O)c1ccccc1	-5.38%
O=C(Nc1ccc(N2CCCC2)cc1)c1cccc(Cl)c1	-16.3%
Cc1ccc(Nc2cc(C)nc(-c3ccccc3O)n2)cc1	-4.25%
Oc1ccccc1/C=N/Nc1cccc2cccnc12	-6.46%
O=C(O)c1ccc(N/N=C/c2cccc3cccnc23)cc1	-16.7%
COc1ccc(-c2cc3cc(OC)c(OC)cc3cn2)cc1	-3.55%
COc1cccc(NC(=O)NCc2ccccn2)c1	0.982%
Cc1cccc(-n2ncc3c(N4CCC(C)CC4)ncnc32)c1	0.798%
Cc1nn(Cc2ccccc2Cl)c(Cl)c1C(=O)NCCc1ccccc1	1.52%
CN(C)C(=O)c1ccc(-c2cc(C(F)(F)F)nn2C)s1	-17.9%
Cc1ccnc(NC(=O)c2ccc([N+](=O)[O-])s2)c1	-23.6%
O=C(COc1ccc(Cl)cc1)Nc1ncc([N+](=O)[O-])s1	-16.9%
Brc1ccccc1-c1nc2c3ccccc3ncn2n1	-16.9%
O=c1[nH]c2ccccc2nc1-c1cccs1	-22%

SMILES	activity change, negative = cytotoxicity
Cc1nc2nc(-c3cccs3)cn2nc1C	-15.8%
COc1ccc(-c2ccc(SCC(=O)Nc3cc(C)on3)nn2)cc1OC	-11.4%
Cc1ccc(C(=O)OCC(=O)c2ccccc2)cc1	3.4%
Cc1nc(SCC(=O)c2cccs2)c2oc3ccccc3c2n1	-3.26%
O=C(/C=C/c1ccco1)Nc1cccnc1	-4.29%
COc1ccccc1/C=C/C(=O)Oc1cccc2cccnc12	-14.1%
CCc1ccc(NC(=O)c2cccnc2)cc1	4.52%
CS(=O)(=O)N1CCc2nc(-c3ccccc3)sc2C1	0.131%
Cc1ccc(/C=N/NC(=O)c2ccco2)cc1	7.95%
COc1ccc(NC(=O)c2c(NC(=O)CCC(=O)O)sc(-c3ccccc3)c2C)cc1	-7.68%
Cc1ccc(CCC(=O)Nc2ccccc2F)s1	22.1%
O=C(Nc1ccccc1F)Nc1ccccc1F	15.9% [at 12 µM]
CCCC(=O)Nc1sc(C(=O)Nc2cccc(N)c2)c(C)c1C(=O)OC	-11.7%
c1ccc(Cn2c(-c3ccco3)nc3nc4ccccc4nc32)cc1	-16.9%
Cc1scc(C(=O)N/N=C/c2ccc(Cl)s2)c1C	-1.2%
COc1ccc(-c2cn3cccc(C)c3n2)cc1Br	-4.83%
CC(C)(C)c1cc(NCCCn2ccnc2)n2ncc(-c3ccccc3)c2n1	-19.6%
O=c1c2ccccc2nc2c3ccccc3c(NCc3ccccn3)nn12	-3.53% [at 6 µM]
C=CCSc1cc(C)nc2c(-c3ccccc3)cnn12	-26%
Cc1cc(C)n(-c2cc(C(C)(C)C)nc3c(-c4ccccc4)cnn23)n1	-9.79%
CN(C)c1ccc(C#Cc2ccc3cc(CCCO)oc(=O)c3c2)cc1	1.77%
Cc1ccc(-n2nc3c(n2)/C(=N/O)CC/C3=N\O)cc1	-13.2%
CCCCCC(=O)Nc1nc2ccccc2[nH]1	-10%
Cc1ccc(-c2csc(NC(=O)c3cccc(C)c3)c2C(=O)O)cc1	-4.95%
N/C(=N\OC(=O)COc1ccccc1)c1ccccn1	-7.81%

SMILES	activity change, negative = cytotoxicity
CCCCNc1c(-c2ccc(SC3CCCCC3)cc2)nc2ccccn12	-6.41%
O=c1[nH]c(/C=C/c2ccc(Br)cc2)nc2ccccc12	-13.3% [at 12 µM]
c1ccc([C@H]2CN3C(=N2)Sc2ccccc23)cc1	-21.7% [at 12 µM]
O=C(NC1CCCCC1)c1cc(-c2cccs2)on1	-1.19%
O=C(NC1CCCC1)c1cc(-c2ccc(Cl)cc2)on1	-11.1%
COc1cc2nn(-c3ccccc3N)nc2cc1OC	-9.19%
CCOC(=O)c1sc(NC(=O)C2CCC2)cc1C	-22.4%
CCOC(=O)c1sc(NC(=O)Nc2ccc(Cl)cc2)nc1C	-4.05% [at 12 µM]
Cc1ccc(NC(=O)c2sccc2C)nc1	-18%
Cc1csc(NC(=O)Nc2cccc(Cl)c2)n1	-9.02%
Cc1ccc(C(=O)/C=C/Nc2ccccc2C(N)=O)cc1	-20.8%
Cn1cccc1C(=O)Nc1ccc(N2CCOCC2)cc1	-18.9%
COc1cccc2nc3cc(C)c(C)cc3nc12	-12.1%
CCCC1CCC(c2ccc(OCC)cc2)=CC1=O (centres undefined)	-5.38%
Cc1ccc2nc(SCC(=O)c3ccc(O)cc3O)[nH]c2c1	-3.55%
Fc1ccccc1COc1ccc(/C=N/n2cnnc2)cc1	-11%
Fc1ccccc1Cn1nnc(-c2ccc3c(c2)OCO3)n1	-26.9%
CCN1C(=O)S/C(=C\c2ccc(N3CCOCC3)cc2C)C1=O	21.6%
O=C(Nc1nc2c(F)cccc2s1)c1ccco1	-9.02%
Cn1c(=NC(=O)c2cnccn2)sc2ccccc21	-11.9%
Cc1sc(NC(=O)C2CCCCC2)c(C#N)c1-c1ccccc1	-2.58%
CCOc1ccc2oc(C(=O)Nc3nccs3)c(C)c2c1	-0.418%
COc1ccc2oc(C(=O)Nc3ccccn3)c(C)c2c1	-22.9%
COc1ccc(N=C2SC(CC(=O)Nc3ccccc3)C(=O)N2Cc2ccco2)cc1 (centres undefined)	-1.28%
